Screening data (PubChem)
Pf Dd2 growth: Plasmodium falciparum Dd2 growth inhibition | P. falciparum Dd2 growth, SYBR Green, 72 h | actives 4.3% (n = 120,000) | Potency, µM (top dose mostly 28.9 µM), usual class: inhibitors; active = well fitted inhibition curve with a large enough effect; note: nearly all actives have a fitted effect of over 65% in size
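Infected erythrocytes (Dd2, 0.3% parasitemia, 2.5% hematocrit final) are added to compound in RPMI-1640/Albumax II medium, grown 72 h at 37C in low oxygen, then lysed with saponin/Triton-X containing SYBR Green and read by fluorescence.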
Numbers stand for hits; . = inactive; ! = a repeat was not active; [ ] = remark or other dose. Only a selection was taken, and hits are over-represented in it overall.

SMILES | Pf Dd2 growth
Cc1ccc(-c2noc([C@@H](N)CCCCN)n2)nn1 | .
Cc1ccc(C(=O)N2CCC3(CC2)NC(=O)N(c2ccc(F)cc2)N3)s1 | .
COc1ccc(CCc2nc3nccc(-c4cc(OC)c(OC)c(OC)c4)n3n2)cc1 | .
Cc1sc2nc(CCN)nc(N(C)CCCCN3CCOCC3)c2c1C | .
COCCNc1cc(-c2noc([C@@H]3CCCN3C3CCN(C(C)=O)CC3)n2)ccn1 | .
CCOC(=O)C1CCCN(S(=O)(=O)c2ccc3c(c2)oc(=O)n3C)C1 (stereo not drawn) | .
CS(=O)(=O)N1CCCN(C(=O)c2ccncc2)CCNC(=O)CC1c1ccccc1 (stereo not drawn) | .
O=C(C1CCCC1)N1CCCC(n2cc(-c3nc(-c4ccccc4)no3)nn2)C1 (stereo not drawn) | .
O=C(NC[C@H]1O[C@H](Cc2cc(-c3ccc(F)cc3)on2)CC[C@@H]1O)C1CCC1 | .
CNCc1ccccc1C(F)(F)F | .
COc1cccc(N2C(=O)NC(=NC3CCCCC3)C23CCCN(Cc2ccc(N(C)C)cc2)C3)c1 (stereo not drawn) | 11µM
Cc1ccc(C(=O)NC2CCN(c3cc(-c4ccc(F)cc4)[nH]n3)C2)cc1 (stereo not drawn) | .
CN1C(=O)Cc2ccccc2C1C(=O)NCc1ccc(F)cc1Cl (stereo not drawn) | .
CC(C)c1ccc(CN2CCc3nc(N4CCN(C)CC4)[nH]c(=O)c3CC2)cc1 | .[5.79 µM]
COCCNC(=O)[C@@H]1Cc2cn(Cc3cccnc3)c3cccc(c23)[C@H](CC(C)C)N1 | 11.2µM
O=C1COCC2(CN1Cc1cccc(OC(F)(F)F)c1)CN(C(=O)C1CCOCC1)C2 | .
Cc1ccc(-n2nc3n(c2=O)CCN([S+](=O)([O-])c2c(C)noc2C)C3)cc1 | .
Cn1nnnc1SCCCNCc1cc(Br)ccc1OCc1ccccc1 | 11µM
CCC1Oc2ccc(NC(=O)CC(C)(C)C)cc2CN(Cc2ccc(F)cc2)C1=O (stereo not drawn) | .
COCCNC(=O)C(NC(=O)c1ccccc1Cl)C1CCN(C(=O)c2ccc(OC)cc2)CC1 (stereo not drawn) | .
Cc1ccccc1CC(=O)N1CC(C(=O)NCCc2ccncc2)C2(CCOCC2)C1 (stereo not drawn) | .
CCn1c2ccccc2c2cc(NC(=O)COc3cccc(C)c3)ccc21 | .
Cc1cnn(CCC(=O)N2CCC(Oc3ccccc3)(C(=O)O)CC2)c1 | .
CCOC(=O)c1cnc2c(ccc3ccccc32)c1Nc1ccccc1OC | .
c1cnc2nc(-c3c[nH]c4ncccc34)[nH]c2c1 | 25µM!
SMILES | Pf Dd2 growth
Cc1cc(N2CCN(Cc3nc(-c4cccc(Cl)c4)no3)CC2)cc(C)n1 | 10µM
CC(=O)NC1(C)CCCN(Cc2cccc(Nc3ccncc3)c2)C1 (stereo not drawn) | .
COc1cc(C(=O)Nc2sc3c(c2C(N)=O)CCC(C)C3)cc(OC)c1OC (stereo not drawn) | .
CC1=NS(=O)(=O)N(CCc2ccccc2)C=C1C(=O)O | .
Cc1nc(C2(C)CCN(S(=O)(=O)c3c(C)noc3C)CC2)no1 | .
Cc1noc([C@@H]2CN(C(=O)Cc3cccc4ccccc34)C[C@H]2CO)n1 | .
COc1ccc(OC)c(NC(=O)c2nnn3c2COC(c2ccc(Cl)cc2)C3)c1 (stereo not drawn) | .
CCc1cc(=O)n(CC(=O)Nc2cc(C)ccc2OC)c(-c2ccccc2)n1 | .
CCc1ccc(-c2cn3c(n2)sc2cc(C(=O)NCCC4=CCCCC4)ccc23)cc1 | .
CO[C@H]1[C@H](NC(=O)Cc2ccc3c(c2)OCO3)c2ccccc2C12CCNCC2 | .
CCn1c(CN2CCC(C)CC2)nc2cc(NC(=O)c3ccc([N+](=O)[O-])cc3)ccc21 | .
O=c1oc2c(CN3CCN(CCO)CC3)c(O)ccc2cc1-c1ccccc1 | .
Cn1cc(CN2CCC(C(O)c3cccnc3)CC2)c(-c2ccc(C3CCCCC3)cc2)n1 (stereo not drawn) | .
CCc1cccc(NC(c2ccccc2)c2nnc(-c3ccccc3F)o2)c1 (stereo not drawn) | 11µM
CCNC(=O)c1cc(NC(=O)C(C)C)cc2nc(C)ccc12 | .
CCOc1ccc(C(=O)N2CCCN(c3cc(-c4ccc(Cl)cc4)[nH]n3)CC2)cc1OCC | 5µM
COc1ccc(C(=O)N2[C@@H]3CC[C@H]2CC(NC(=O)c2ccc(F)cc2)C3)cc1OC (stereo partly drawn) | .
CCOc1ccc(-c2cccc(NS(=O)(=O)c3ccc(C)s3)c2)nn1 | .
O=C(Nc1ccc(Cl)c(-c2nc3cc(Cl)ccc3o2)c1)c1cc2ccccc2o1 | .
CCCOc1cccc(C2c3c(-c4ccccc4O)n[nH]c3C(=O)N2Cc2ccco2)c1 (stereo not drawn) | 5.62µM
Cc1ccc(-c2nn3c(C)nnc3c3ccccc23)cc1S(=O)(=O)NCCO | .
Cc1ccc(OCC(=O)N2CCC(N3CC4CC(C3)[C@H]3CCCC(=O)N3C4)CC2)cc1 (stereo partly drawn) | .
CCOc1ccccc1N1CC(c2nc3ccccc3n2CCOc2ccc(C(C)(C)C)cc2)CC1=O (stereo not drawn) | .
Cc1ccc(-n2ncc(C(=O)NCCN3CCC(Cc4ccccc4)CC3)c2C2CCN(C(=O)OC(C)(C)C)CC2)cc1 | 3.2µM
Cc1nc2c(-c3ccc(F)cc3)c(C)nn2c(C)c1CCC(=O)NCc1ccc(F)cc1 | .
SMILES | Pf Dd2 growth
COc1ccc(Cn2c(C3CCN(C(=O)Cc4cccs4)CC3)n[nH]c2=O)cc1 | .
CC(=O)N1CCN(c2nc3c(s2)CC(C(=O)Nc2cc(F)cc(F)c2)CC3)CC1 (stereo not drawn) | 4.5µM
CC(C)c1nc2c(c(-c3ccc(O)cc3)n1)CN(C(=O)N(C)C)CC2 | .
CC1=C[C@@H](CNC(=O)C2CCC2)[C@H](C(C)C)C[C@H]1Cc1nc2ccc(F)cc2[nH]1 | 11µM
CCCOc1cc(C)c2c(c1C)C[C@H](C(C)C(=O)NCc1ccc(OC)cc1)CC2 (stereo partly drawn) | 10µM
OCC1(Cc2ccccc2Cl)CCN(Cc2cc3ccccc3o2)CC1 | 8.9µM
CC1CCN(c2nc3c(S(=O)(=O)c4ccc(Cl)cc4)nnn3c3ccsc23)CC1 | .
Cc1cccc(CNC(=O)c2ccc(Cn3c(SCc4cccc(F)c4)nc4cccnc43)cc2)c1 | .
COCCn1ncc(N2CCCC(CC(=O)Nc3ccc(C)cc3C)C2)cc1=O (stereo not drawn) | .
CCCCN(C)C(=O)c1ccc2c(c1)N(Cc1cccc(F)c1)C(=O)c1ccccc1S2 | .
C[C@@H]1C(=O)O[C@H]2[C@H]1CC[C@@]1(C)Cc3sc(Nc4ccc(O)cc4)nc3[C@@H](C)[C@H]21 | .
CCOc1ccc2c(c1)c(=O)c(S(=O)(=O)c1ccc(C)cc1)cn2Cc1ccccc1Cl | 13µM
Cc1ccc(-n2c(=O)c3cccnc3n2CC(=O)Nc2ccc(C)cc2Cl)cc1 | .
CCCc1ccc2oc(C(=O)NCCc3nncn3CC)c(C)c2c1 | .
Cc1cccc(OCC(=O)Nc2c(C(=O)N3CCN(c4ccccc4F)CC3)oc3ccccc23)c1 | .
COCCCNC(=O)Cn1nc2c(cc1=O)CCCC2 | .
Cc1ccc([C@H]2CN(C(=O)c3[nH]nc(N)c3-c3ccccc3)C[C@@H]2N)o1 | .
Cc1ccc(C)c(S(=O)(=O)c2nnn3c2nc(N2CCOCC2)c2ccccc23)c1 | .
